A short description of experiment [1]: NCI Yeast Anticancer Drug Screen. Data for the rad50 strain (AID 155).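 Also: 0% = growth of vehicle-only cultures of the same strain.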 Conditions: S. cerevisiae rad50 strain growth inhibition; at 50.0 µM; active compounds read high. The method, boiled down:
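DNA repair mutant yeast, compound exposure, growth read-out; inhibition is taken relative to vehicle.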

A short description of experiment [2]: NCI Yeast Anticancer Drug Screen. Data for the mec2-1 strain (AID 157). Conditions: S. cerevisiae mec2-1 strain, at 50.0 µM, active compounds read high. Summed up:
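Using mec2-1 yeast: add compound, measure growth, express inhibition versus vehicle-treated cultures.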

The nature of experiment [3]: NCI Yeast Anticancer Drug Screen. Data for the sgs1 mgt1 strain (AID 161).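 Also: 0% = growth of cultures given vehicle only.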 Particulars: S. cerevisiae sgs1 mgt1 strain, at 50.0 µM, active compounds read high. Summed up: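 This yeast growth screen uses a strain with defined DNA-repair lesions; compound-treated growth is compared with vehicle-treated growth.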
The nature of experiment [4]: NCI Yeast Anticancer Drug Screen. Data for the cln2 rad14 strain (AID 165).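 Also: 0% = growth equal to vehicle treated cultures.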 Particulars: S. cerevisiae cln2 rad14 strain, at 50.0 µM, active compounds read high. The method, boiled down: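 Yeast strain cln2 rad14, bearing defects in cell cycle control and DNA repair, serves as the test system; values reflect growth inhibition compared with vehicle.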
Experiment [5] in a line: NCI Yeast Anticancer Drug Screen. Data for the bub3 strain (AID 167). Particulars: S. cerevisiae bub3 mutant strain, at 50.0 µM, active compounds read high. Summed up:
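In this screen, a yeast mutant lacking normal mitotic checkpoint function is challenged with compound. Relative growth versus vehicle gives the inhibition value.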

The nature of experiment [6]: NCI Yeast Anticancer Drug Screen. Data for the mlh1 rad18 strain (AID 175). Conditions: S. cerevisiae mlh1 rad18 strain growth inhibition; at 50.0 µM; active compounds read high. Summed up: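 Steps: expose repair-defective yeast to compound; measure growth; express inhibition against vehicle-treated controls.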

Molecules are shown by their SMILES. Compounds without any hit were thinned out: in the full panel of roughly 79,000, 15% have a hit. Values without a mark were called inactive. Activity calls are given as the source filed them. Rule as the data show it: active = growth inhibition above about 70%; inactive = the rest.

For `O=S(=O)(Nc1cccc(C(F)(F)F)c1)c1ccc(F)cc1`, the growth inhibition in experiment [1] is 6.95%; in experiment [2], 9.5%; in experiment [3] it was 11%; in experiment [4], 12.9%; in experiment [5], -3.5%; in experiment [6], 42.9%.

In the case of `C=CCNC(=S)N1CC(C)C(=O)Nc2ccccc21` (configuration not stated), the growth inhibition in experiment [1] was -26.1%; in experiment [2] it was -18.2%; in experiment [3], -29.9%; in experiment [4] it was 6.6%; in experiment [5], 11.3%; in experiment [6], -14.4%.

For the compound `CC(C)=C1C(=O)C[C@@]2(C)C[C@H]3OC3(C)CC/C=C(/C)CCC12` (some centres not stated), the growth inhibition was 14.9% in experiment [1]; 11.7% in experiment [2]; 19.8% in experiment [3]; 12.9% in experiment [4]; 30.2% in experiment [5]; -62.5% in experiment [6].

Consider `COC(=O)/C=C1\CCC2C3CC=C4C=C(N5CCCC5)CCC4(C)C3C(=O)CC12C` (configuration not stated), for which the growth inhibition in experiment [1] is -7.6%; in experiment [2], 16.1%; in experiment [3] it was 18.6%; in experiment [4], -9.6%; in experiment [5] it was -12.4%; in experiment [6], -18.2%.

Take `NC(=S)N/N=C/c1ccc(OC(=O)Cc2ccccc2)cn1`: the growth inhibition in experiment [1] is 19.7%; in experiment [2] it was -6.6%; in experiment [3], 10.1%; in experiment [4], 7.1%; in experiment [5], 4.55%; in experiment [6], 16.4%.

As for `CCC(CCN(C)C)(OC(C)=O)c1ccccc1` (configuration not stated), the growth inhibition in experiment [1] is 10.4%; in experiment [2], -0.55%; in experiment [3], -3%; in experiment [4] it was 11.7%; in experiment [5], 30.9%; in experiment [6], -15.8%.

`CCCCn1c(-c2ccccc2)cs/c1=N\NC(=O)Cn1c(C)nc2ccccc21`: the growth inhibition in experiment [1] is -30.8%; in experiment [2] it was -8.3%; in experiment [3], -8.4%; in experiment [4] it was 18.9%; in experiment [5], -3.25%; in experiment [6], -16.8%.

For `C[C@H]1O[C@@H](C(C)(C)C)OC(=O)[C@@H]1C(OC(=O)c1ccccc1)c1cccc2ccccc12` (some centres not stated), the growth inhibition in experiment [1] was -0.1%; in experiment [2], 3.15%; in experiment [3] it was 12.1%; in experiment [4], 25.3%; in experiment [5], -3.45%; in experiment [6], 8%.

In the case of `CC1=C(CCC(C)N)C(C)(C)CCC1` (configuration not stated), the growth inhibition in experiment [1] was 29%; in experiment [2], 14.7%; in experiment [3], 28%; in experiment [4] it was 7.75%; in experiment [5], 11.4%; in experiment [6], 12.8%.

On to `COC(=O)C1(CC(=O)CC(=O)CC2(C(=O)OC)NC(=S)NC(=O)C2C#N)NC(=S)NC(=O)C1C#N` (configuration not stated), for which the growth inhibition is -17.4% in experiment [1]; 19.9% in experiment [2]; -24.6% in experiment [3]; 4.05% in experiment [4]; 5.55% in experiment [5]; 13.8% in experiment [6].

In the case of `O=C(c1ccccc1)C1C(c2ccccc2)C=CC(c2ccccc2)C1C(=O)c1ccccc1` (configuration not stated), the growth inhibition in experiment [1] was -18.4%; in experiment [2] it was -11.3%; in experiment [3], -9%; in experiment [4], -4.55%; in experiment [5] it was 3.2%; in experiment [6], -22.6%.

With `Cc1cccc(N2CCC(O)C2)c1` (configuration not stated), the growth inhibition was -5.3% in experiment [1]; 7.25% in experiment [2]; -0.1% in experiment [3]; 9.35% in experiment [4]; -6.9% in experiment [5]; -21.1% in experiment [6].

Consider `CCOC(=O)C(Cl)(Cl)C(Cl)(OCC)C(=O)OCC` (configuration not stated), for which the growth inhibition in experiment [1] was 16.1%; in experiment [2] it was 26.1%; in experiment [3], 26.8%; in experiment [4] it was -24.4%; in experiment [5] it was 34.5%; in experiment [6], 22.2%.

As to `C=C1C[C@]23CC[C@@H]4C(CO)(CO)CC(=O)C[C@]4(C)[C@@H]2C(O)C[C@H]1C3` (some centres not stated), the growth inhibition was 30.6% in experiment [1]; 17.9% in experiment [2]; 17.8% in experiment [3]; -5.05% in experiment [4]; 7.05% in experiment [5]; 30.9% in experiment [6].

`COc1cc2c(c([N+](=O)[O-])c1)NC(=O)C(C)S2` (configuration not stated): the growth inhibition in experiment [1] was -11.3%; in experiment [2] it was -33.6%; in experiment [3], -19.4%; in experiment [4] it was 28.8%; in experiment [5] it was 2.15%; in experiment [6], 3.65%.

In the case of `OCCCNc1nc2cc(Cl)ccc2o1`, the growth inhibition in experiment [1] is 9.2%; in experiment [2] it was 22.6%; in experiment [3], 16.1%; in experiment [4], -31.1%; in experiment [5], 7.9%; in experiment [6], -14.9%.

As to `O=C1OC(c2cccc(Cl)c2)=N/C1=C\c1cccc([N+](=O)[O-])c1`, the growth inhibition in experiment [1] was 15.5%; in experiment [2], 12.3%; in experiment [3], 24.6%; in experiment [4] it was 18.9%; in experiment [5], 17.6%; in experiment [6], 2%.

With `CCC1(CC)C(=O)N=C(c2ccccc2)N1C`, the growth inhibition in experiment [1] was -5.55%; in experiment [2], -5.75%; in experiment [3], 8.15%; in experiment [4] it was -16%; in experiment [5], -2.3%; in experiment [6], -10.7%.

On to `CCOC(=O)COC(=O)CCc1ccccc1`, for which the growth inhibition in experiment [1] was 0.3%; in experiment [2], -39.6%; in experiment [3] it was -5%; in experiment [4], -36.8%; in experiment [5], -12.9%; in experiment [6], 0.45%.

As for `C/C=C/C(=O)N1C(=O)OC[C@@H]1c1ccccc1`, the growth inhibition in experiment [1] is 37.4%; in experiment [2], 54.5%; in experiment [3] it was 49.7%; in experiment [4], 46.6%; in experiment [5] it was 53.6%; in experiment [6], 31.9%.

As to `C1OC2OC3OCOC3C2O1` (configuration not stated), the growth inhibition in experiment [1] was 16.4%; in experiment [2], 2.85%; in experiment [3], -2.1%; in experiment [4], -58.2%; in experiment [5] it was 17%; in experiment [6] it was -8.8%.

With `CC1(C)C(=O)c2cc3ccc4ccccc4c3cc2C(C)(C)C1(C)C`, the growth inhibition in experiment [1] was -1.25%; in experiment [2] it was -4.25%; in experiment [3], 1.2%; in experiment [4], 43.6%; in experiment [5], 2.75%; in experiment [6], -7%.

With `CCCCOC(=O)c1ccc(Cl)c(Cl)c1`, the growth inhibition in experiment [1] was -1.7%; in experiment [2], -3.2%; in experiment [3], -14.9%; in experiment [4] it was -32.9%; in experiment [5] it was 3%; in experiment [6], 7.45%.

`CC[C@@]12CCC(=S)N(CCSc3ccccc3)[C@@H]1c1c(n(S(=O)(=O)c3ccc(OC)cc3)c3ccccc13)CC2`: the growth inhibition in experiment [1] is -38%; in experiment [2], -18.1%; in experiment [3], 0.3%; in experiment [4], -15.9%; in experiment [5], 0.7%; in experiment [6], -5.3%.

For the compound `COc1ccc(NC(=O)COc2ccc(Cl)cc2Cl)cc1`, the growth inhibition in experiment [1] was 22.9%; in experiment [2], 26.8%; in experiment [3] it was 31.4%; in experiment [4] it was 36%; in experiment [5], 33%; in experiment [6], 19.6%.

Turning to `c1cc[n+](-c2nc3ccccc3[n-]2)cc1`, the growth inhibition in experiment [1] was 2.75%; in experiment [2] it was -7%; in experiment [3], 6.25%; in experiment [4], -18.5%; in experiment [5], -13.8%; in experiment [6], 3.5%.

`CC(=O)OC1CCC2(C)C(=CCC3C4CCC(=O)NC4(C)CCC32)C1` (configuration not stated): the growth inhibition in experiment [1] is 43%; in experiment [2], -1.8%; in experiment [3] it was 52.7%; in experiment [4] it was -4.95%; in experiment [5], 8.4%; in experiment [6] it was 28.9%.

Consider `O=C1CCCc2[nH]c(=O)ccc21`, for which the growth inhibition in experiment [1] is 13%; in experiment [2], -3.1%; in experiment [3] it was 0%; in experiment [4], -7.95%; in experiment [5], 0.3%; in experiment [6], 9.9%.

Take `CC[N+](C)(C)CCOP(=O)(c1ccccc1)c1ccccc1`: the growth inhibition in experiment [1] was 2.4%; in experiment [2], 6.35%; in experiment [3], -15.1%; in experiment [4] it was 4.6%; in experiment [5] it was -2.2%; in experiment [6], 9.5%.

For the compound `Cc1ccc(O)c(C(C)C)c1`, the growth inhibition in experiment [1] is -26.4%; in experiment [2], -48.8%; in experiment [3], -34.4%; in experiment [4], -16.1%; in experiment [5], -40.2%; in experiment [6] it was -8.6%.

Regarding `CCS(=O)(=O)/C=C(\C(=O)c1ccccc1)c1ccccc1`, the growth inhibition in experiment [1] was 83.1% (active); in experiment [2], 93.5% (active); in experiment [3], 94% (active); in experiment [4] it was 47.2%; in experiment [5], 89.8% (active); in experiment [6], 93.3% (active).

Turning to `Oc1cc(N2CCCC2)ccc1/C=N/N1C(=S)N(c2ccccc2)C(=Nc2ccccc2)C1=Nc1ccccc1`, the growth inhibition in experiment [1] was -23.1%; in experiment [2], -31.8%; in experiment [3], -1.3%; in experiment [4], 6.7%; in experiment [5] it was -30.6%; in experiment [6] it was -39.9%.

`CCOC(=O)CCCCCCCCCC[N+](CC)(CC)CC(=O)c1ccc(NC(C)=O)cc1`: the growth inhibition was -1.05% in experiment [1]; -2.35% in experiment [2]; 3.5% in experiment [3]; 12.3% in experiment [4]; 16.8% in experiment [5]; -0.1% in experiment [6].

Consider `C[N+](C)(C)/C=C/c1ccccc1`, for which the growth inhibition was 30.8% in experiment [1]; -8.2% in experiment [2]; 21% in experiment [3]; -11.3% in experiment [4]; 0.2% in experiment [5]; 38.9% in experiment [6].

On to `COc1cc2c(cc1OCc1ccccc1)C(c1cc(OC)c(OC)c(OC)c1)=C1C(=O)OCC1C2` (configuration not stated), for which the growth inhibition was 9.4% in experiment [1]; -1.1% in experiment [2]; -16.4% in experiment [3]; -7.2% in experiment [4]; -1.25% in experiment [5]; 1% in experiment [6].

As to `CC(C)/C=N/N(CCOC(=O)Nc1cccc2ccccc12)C(=O)Nc1cccc2ccccc12`, the growth inhibition in experiment [1] was -4.95%; in experiment [2] it was -15.1%; in experiment [3] it was 1.75%; in experiment [4], -19.8%; in experiment [5] it was -8.15%; in experiment [6] it was 14.8%.

Take `CNC(=O)C(c1ccccc1)C(O)c1ccccc1` (configuration not stated): the growth inhibition in experiment [1] is 10.8%; in experiment [2], -3.7%; in experiment [3] it was -11.4%; in experiment [4], 10.4%; in experiment [5] it was -0.15%; in experiment [6], -10.5%.

The values are drawn from PubChem BioAssay (NCI).
